Experimental data as given in PubChem BioAssay.
Calls of active or inactive are those of the source.

Assays:
[1] = test system: Plasmodium falciparum Sir2 (PF13_0152, Sir2A); assay: Plasmodium falciparum Sir2A binding compounds – biochemical, small-molecule microarray, 635 nm fluorescence, primary screen (AID 1098); conditions: fluorescence 635 nm, higher = more signal;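 note: score merges spot fluorescence intensity with its signal-to-noise ratio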
[2] = probe aDKK1 binding to arrayed compounds – biochemical, biotinylated probe, 635/667 nm fluorescence, primary screen (AID 1099); conditions: small-molecule microarray, higher = more signal;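 note: score merges 667nm spot fluorescence with signal to noise across triplicate slides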
[3] = probe aCHRDL2 binding to arrayed compounds – biochemical, biotinylated probe, 635/667 nm fluorescence, primary screen (AID 1100); conditions: small-molecule microarray, higher = more signal
[4] = change in splice reporter luminescence, either direction, cell-based, HEK293, spliceosome inhibition project, primary screen (AID 1101); conditions: HEK293 splicing luciferase reporter, 24 h, higher = more signal, called active from +8 up or from −8 down;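 note: HEK293 cells carrying a splicing-competent luciferase reporter gene; test concentration not given here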
[5] = target: Fibroblast growth factor 10 (Homo sapiens) (UniProt O15520); assay: compounds binding fibroblast growth factor 10 – biochemical, small-molecule microarray, 635 nm fluorescence, primary screen (AID 1102); conditions: FGF10 binding, fluorescence 635 nm, higher = more signal
Fibroblast growth factor 10 (Homo sapiens), sequence (O15520 whole entry, looked up): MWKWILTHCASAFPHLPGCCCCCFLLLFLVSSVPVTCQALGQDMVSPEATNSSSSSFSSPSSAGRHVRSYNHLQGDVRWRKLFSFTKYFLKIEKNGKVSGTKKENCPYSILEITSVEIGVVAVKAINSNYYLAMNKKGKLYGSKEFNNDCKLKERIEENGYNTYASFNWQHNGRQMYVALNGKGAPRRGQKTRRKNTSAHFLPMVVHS

[6] = test system: glycogen synthase kinase-3 (GSK3A per assay name; protocol says GSK3B); assay: compounds binding glycogen synthase kinase-3 – biochemical, small-molecule microarray, 635 nm fluorescence, GSK3A, primary screen (AID 1103); conditions: fluorescence 635 nm, higher = more signal; note: the record names both GSK3A and GSK3B
[7] = target: Epidermal growth factor receptor (Homo sapiens) (UniProt P00533); assay: compounds binding epidermal growth factor receptor – biochemical, small-molecule microarray, 635 nm fluorescence, primary screen (AID 1104); conditions: EGFR binding, higher = more signal;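 note: score merges 667 nm emission intensity with spot signal to noise over triplicate slides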
Epidermal growth factor receptor (Homo sapiens), sequence (P00533 whole entry, looked up): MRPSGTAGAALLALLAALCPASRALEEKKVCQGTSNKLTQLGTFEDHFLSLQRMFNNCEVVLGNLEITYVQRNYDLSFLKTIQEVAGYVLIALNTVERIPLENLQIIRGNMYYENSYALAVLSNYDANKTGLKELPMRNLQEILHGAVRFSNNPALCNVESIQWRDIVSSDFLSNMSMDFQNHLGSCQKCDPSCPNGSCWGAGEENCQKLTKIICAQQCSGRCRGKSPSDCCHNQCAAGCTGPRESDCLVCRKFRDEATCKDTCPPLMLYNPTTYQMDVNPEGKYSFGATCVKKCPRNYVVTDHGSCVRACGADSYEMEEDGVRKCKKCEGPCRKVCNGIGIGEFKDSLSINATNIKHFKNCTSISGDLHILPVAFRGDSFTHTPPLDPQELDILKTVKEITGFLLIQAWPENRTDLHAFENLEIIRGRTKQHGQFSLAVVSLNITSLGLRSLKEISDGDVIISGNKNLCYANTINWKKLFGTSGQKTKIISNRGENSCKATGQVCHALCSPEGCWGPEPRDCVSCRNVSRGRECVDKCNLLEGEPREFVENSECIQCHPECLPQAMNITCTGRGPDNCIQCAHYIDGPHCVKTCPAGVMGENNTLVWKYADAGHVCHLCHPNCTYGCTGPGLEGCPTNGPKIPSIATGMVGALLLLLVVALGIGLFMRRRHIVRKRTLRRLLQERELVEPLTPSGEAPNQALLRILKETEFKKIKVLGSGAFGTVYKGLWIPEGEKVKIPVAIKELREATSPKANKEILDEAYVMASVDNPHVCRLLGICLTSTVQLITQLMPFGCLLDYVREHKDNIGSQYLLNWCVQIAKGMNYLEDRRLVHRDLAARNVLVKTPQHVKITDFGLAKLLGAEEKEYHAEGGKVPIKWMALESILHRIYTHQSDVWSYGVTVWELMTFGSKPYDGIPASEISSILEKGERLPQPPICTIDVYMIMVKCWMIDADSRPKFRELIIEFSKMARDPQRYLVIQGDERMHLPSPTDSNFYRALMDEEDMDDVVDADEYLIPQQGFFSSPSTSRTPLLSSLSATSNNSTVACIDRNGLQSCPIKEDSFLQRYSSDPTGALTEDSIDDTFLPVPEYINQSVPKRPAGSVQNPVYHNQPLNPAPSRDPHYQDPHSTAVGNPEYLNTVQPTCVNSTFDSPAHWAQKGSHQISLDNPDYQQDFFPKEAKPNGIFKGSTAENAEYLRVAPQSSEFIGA

[8] = target: Follistatin-related protein 3 (Homo sapiens) (UniProt O95633); assay: compounds binding follistatin-related protein 3 – biochemical, small-molecule microarray, 635 nm fluorescence, primary screen (AID 1105); conditions: FSTL3 binding, higher = more signal;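 note: score merges emission near 667 nm and signal to noise per printed spot across three slides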
Follistatin-related protein 3 (Homo sapiens), sequence (O95633 whole entry, looked up): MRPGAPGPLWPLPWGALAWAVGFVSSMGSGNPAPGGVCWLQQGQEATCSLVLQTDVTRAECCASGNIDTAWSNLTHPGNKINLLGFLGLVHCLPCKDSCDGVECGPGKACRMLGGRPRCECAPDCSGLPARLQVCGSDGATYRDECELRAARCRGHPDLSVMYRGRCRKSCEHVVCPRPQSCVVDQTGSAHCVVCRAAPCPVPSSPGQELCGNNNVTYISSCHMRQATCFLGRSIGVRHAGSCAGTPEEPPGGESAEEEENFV

[9] = target: Dickkopf-related protein 1 (Homo sapiens) (UniProt O94907); assay: small molecules binding DKK1 protein – biochemical, small-molecule microarray, 635 nm fluorescence scan, primary screen (AID 1106); conditions: higher = more signal;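 note: score merges emission near 667 nm with signal to noise over three replicate slides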
Dickkopf-related protein 1 (Homo sapiens), sequence (O94907 whole entry, looked up): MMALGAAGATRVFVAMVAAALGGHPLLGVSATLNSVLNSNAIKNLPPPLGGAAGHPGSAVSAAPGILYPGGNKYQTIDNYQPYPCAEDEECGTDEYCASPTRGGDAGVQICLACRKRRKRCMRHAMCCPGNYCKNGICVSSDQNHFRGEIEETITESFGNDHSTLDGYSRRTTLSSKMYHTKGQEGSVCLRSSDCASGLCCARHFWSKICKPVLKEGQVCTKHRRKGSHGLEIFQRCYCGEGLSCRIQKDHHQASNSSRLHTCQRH

[10] = test system: Inhibin beta A chain (activin A); assay: small molecules binding activin A – biochemical, small-molecule microarray, 635 nm fluorescence scan, primary screen (AID 1107); conditions: INHBA, higher = more signal;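 note: mouse activin A protein probed at 4.33 µg/mL on printed slides; score merges bound-protein fluorescence near 667 nm with spot signal-to-noise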
[11] = test system: Human papillomavirus type 1a protein E7 (residues 44-93); assay: small molecules binding HPV E7 44-93 – biochemical, small-molecule microarray, residues 44-93, 635 nm fluorescence, primary screen (AID 1108); conditions: fluorescence 635 nm, higher = more signal;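 note: E7 fragment applied at 1 µg/mL in TBST for 1 h at 4 C; score combines spot fluorescence with its signal to noise ratio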
[12] = hepatitis C replication reporter changes, two-sided – Huh7 cells, luciferase reporter, HCV replication inhibitor project, primary screen (AID 1109); conditions: Huh7 HCV replicon luciferase reporter, 48 h; higher = more signal;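 note: huh7 hepatoma cells harbouring a luciferase neomycin HCV replicon reporter; luciferase luminescence as measure of HCV replicon replication; test concentration not given here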
[13] = target: Left-right determination factor 2 (Homo sapiens) (UniProt O00292); assay: small molecules binding LEFTY2 protein – biochemical, small-molecule microarray, 635 nm fluorescence scan, primary screen (AID 1110); conditions: higher = more signal
Left-right determination factor 2 (Homo sapiens), sequence (O00292 whole entry, looked up): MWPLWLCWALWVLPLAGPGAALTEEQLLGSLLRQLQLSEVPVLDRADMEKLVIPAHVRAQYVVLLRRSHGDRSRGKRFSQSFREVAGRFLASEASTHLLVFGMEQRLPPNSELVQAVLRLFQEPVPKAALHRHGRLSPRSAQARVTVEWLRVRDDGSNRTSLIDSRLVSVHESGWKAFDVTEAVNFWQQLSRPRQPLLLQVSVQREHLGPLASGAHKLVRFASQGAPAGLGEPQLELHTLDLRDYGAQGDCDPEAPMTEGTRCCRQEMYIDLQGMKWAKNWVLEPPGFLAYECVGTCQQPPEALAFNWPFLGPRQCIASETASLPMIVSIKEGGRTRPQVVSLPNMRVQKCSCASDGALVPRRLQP

[14] = target: Calmodulin-1 (Homo sapiens) (UniProt P0DP23); assay: small molecules binding calmodulin-1 with EGTA – biochemical, small-molecule microarray, Cy5-labelled CALM1, profiling panel (AID 1111); conditions: Cy5-CALM1 binding fluorescence, higher = more signal;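 note: labelled calmodulin applied in Tris saline Tween buffer holding calcium plus EGTA and DTT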
[15] = target: Calmodulin-1 (Homo sapiens) (UniProt P0DP23); assay: small molecules binding Ca-loaded calmodulin-1 – biochemical, small-molecule microarray, Cy5-labelled CALM1, plus calcium, artefact control for SMM control-protein annotation, profiling panel (AID 1112); conditions: Cy5-CALM1 binding fluorescence, higher = more signal;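 note: score merges spot fluorescence with signal to noise from triplicate slides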
[16] = probe aWnt5a binding to arrayed compounds – biochemical, biotinylated probe, 635/667 nm fluorescence, primary screen (AID 1113); conditions: small-molecule microarray, higher = more signal;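 note: score merges 667 nm fluorescence intensity with signal-to-noise per printed feature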
[17] = probe aShh binding to arrayed compounds – biochemical, biotinylated probe, 635/667 nm fluorescence, primary screen (AID 1114); conditions: small-molecule microarray, higher = more signal;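 note: probe is biotin-labelled aShh protein from a stem cell growth factor screen; measures binding of labelled protein to compounds printed on the slide; score merges feature fluorescence at 667 nm with signal-to-noise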
[18] = probe aNog binding to arrayed compounds – biochemical, biotinylated probe, 635/667 nm fluorescence, primary screen (AID 1115); conditions: small-molecule microarray, higher = more signal;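 note: probe is biotinylated aNog protein used at 0.15 µg/mL for 1 h at 4 C; z-score combines 667 nm fluorescence of each spot with its signal to noise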
[19] = target: Torsin-1A-interacting protein 1 (Homo sapiens) (UniProt Q5JTV8); assay: compound microarray binding of lysate hLAP1 – cell lysate, small-molecule microarray, COS7 lysate, 635/667 nm fluorescence, primary screen (AID 1116); conditions: 635 nm fluorescence, higher = more signal
Torsin-1A-interacting protein 1 (Homo sapiens), sequence (Q5JTV8 whole entry, looked up): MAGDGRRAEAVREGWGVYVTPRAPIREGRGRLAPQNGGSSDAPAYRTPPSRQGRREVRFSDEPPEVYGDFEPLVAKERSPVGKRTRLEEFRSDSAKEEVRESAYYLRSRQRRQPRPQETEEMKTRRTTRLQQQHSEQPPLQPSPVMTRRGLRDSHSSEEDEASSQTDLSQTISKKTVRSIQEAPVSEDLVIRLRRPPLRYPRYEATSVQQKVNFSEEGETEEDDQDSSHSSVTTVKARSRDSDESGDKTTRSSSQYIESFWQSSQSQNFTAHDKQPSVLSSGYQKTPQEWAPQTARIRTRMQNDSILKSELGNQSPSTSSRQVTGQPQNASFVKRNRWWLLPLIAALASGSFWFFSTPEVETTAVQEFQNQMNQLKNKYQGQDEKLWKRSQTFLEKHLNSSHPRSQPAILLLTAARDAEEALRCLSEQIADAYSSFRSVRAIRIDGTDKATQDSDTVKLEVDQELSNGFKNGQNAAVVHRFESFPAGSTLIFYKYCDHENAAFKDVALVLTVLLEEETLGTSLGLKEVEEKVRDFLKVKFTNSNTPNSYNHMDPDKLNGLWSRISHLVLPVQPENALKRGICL

[20] = target: Alpha-bungarotoxin (Bungarus multicinctus) (UniProt P60615); assay: compounds binding labelled alpha-BTX control protein – biochemical, small-molecule microarray, Alexa647 label, 635/667 nm fluorescence, artefact control for SMM control protein annotation, profiling panel (AID 1117); conditions: alpha-BTX-A647 binding fluorescence, higher = more signal
Alpha-bungarotoxin (Bungarus multicinctus), sequence (P60615 whole entry, looked up): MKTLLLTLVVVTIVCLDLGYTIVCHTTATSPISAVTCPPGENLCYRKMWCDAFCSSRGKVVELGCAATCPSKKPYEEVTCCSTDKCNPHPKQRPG

Row | SMILES | composite z-score [1] | composite z-score [2] | composite z-score [3] | z-score [4] | composite z-score [5] | composite z-score [6] | composite z-score [7] | composite z-score [8] | composite z-score [9] | composite z-score [10] | composite z-score [11] | z-score [12] | composite z-score [13] | composite z-score [14] | composite z-score [15] | composite z-score [16] | composite z-score [17] | composite z-score [18] | composite z-score [19] | composite z-score [20]
1 | C#C[C@H](O[Si](C#Cc1ccc(Oc2ccccc2)cc1)(C(C)C)C(C)C)c1ccccc1 | 1.39 | 0.629 | 0.0024 | -0.855 (inactive) | 0.406 | 0.639 | 0.144 | 0.563 | -0.0522 | -0.0811 | 0.922 | -1.73 | 0.764 | -0.355 | -0.571 | -0.0519 | -0.248 | -0.244 | 0.692 | 0.495
2 | CC1CC/C=C\[C@H]2OC34C=CCN(C(C)(C)C)C(=O)[C@H]3N(C(C)CO)C(=O)[C@@H]4C2C(=O)O1 (stereo not given in full) | -1.24 | -0.366 | -0.266 | 1.11 (inactive) | -0.443 | -0.948 | -0.698 | -0.268 | -0.007 | 1.28 | -0.864 | -1.4 | -0.442 | -1.19 | -1.23 | -0.124 | -0.0011 | -0.219 | -0.23 | -0.942
3 | COC(=O)[C@@]1(Cc2ccc(OC)cc2)[C@H]2c3cc(C(=O)N(C)C)n(CCc4ccccn4)c3C[C@H]2CN1C(=O)c1ccccc1 | 0.566 | 1.62 | 1.41 | 0.317 (inactive) | 0.286 | -0.133 | -0.011 | 0.0285 | -0.586 | 0.937 | 0.263 | -0.845 | -0.288 | 0.993 | 0.93 | 0.675 | 1.31 | 0.854 | 1.01 | 0.248
4 | CCC(CC)C(O)C1C=CC2C(=O)NC(=O)C2N1Nc1ccccn1 (stereo not given) | 0.259 | 0.572 | -0.705 | 1.17 (inactive) | 0.269 | 0.291 | 0.384 | 0.584 | 0.816 | 1.29 | 0.365 | -0.642 | 0.255 | 0.0646 | -0.161 | -0.0704 | -0.217 | 0.455 | 0.275 | 0.512
5 | CCOC(=O)C[C@H]1[C@H](OC(=O)c2cc3ccccc3oc2=O)[C@@H](NC(=O)c2ccccc2)c2cc(OCCCO)ccc2N1C(=O)c1ccc2ccccc2n1 | 0.485 | -0.128 | -0.446 | 0.0189 (inactive) | 0.72 | 0.228 | 0.536 | 1.11 | 0.425 | 0.344 | 0.55 | -0.765 | 0.782 | 0.183 | -0.505 | -0.0758 | -0.237 | -0.242 | 0.79 | 0.137
6 | O=C1C[C@@](C(=O)NCCN2CCOCC2)(c2ccc([N+](=O)[O-])cc2)[C@@H](c2ccc(CO)cc2I)N1CC12CC3CC(CC(C3)C1)C2 | 1.29 | -0.174 | 0.283 | -3.38 (inactive) | 1.33 | 1.3 | 0.545 | 1.03 | 0.324 | -0.0038 | 1.45 | -3.49 | 0.462 | 0.76 | -0.581 | -0.034 | -0.0146 | -0.388 | 1.17 | 1.48
7 | CC(C)[Si]1(C(C)C)O[C@@H](c2ccccc2)c2cc(-c3ccc(-c4ccc(Cl)c(Cl)c4)o3)nc(-c3ccccc3)c21 | 0.735 | 0.0699 | 0.234 | 0.115 (inactive) | 0.353 | -0.514 | 0.0831 | 0.0331 | -0.172 | 0.756 | -0.342 | -1.55 | -0.115 | 0.487 | 0.0017 | -0.137 | -0.138 | 0.15 | -0.101 | 0.575
